The source of these data is PubChem BioAssay AID651640 (Broad Institute, 2012).

Each structure is given as a SMILES string. About 6,000 (1.7%) of roughly 350,000 compounds were called active. Roughly 5% stayed inconclusive and do not appear here. Shown is part of a subset that was picked to be rich in actives. A number with no mark means an inactive call. Cut-off read from the data, not from the text of the source: active = CPE inhibition above about 20% (passing the limit was not always enough); inconclusive = no clear call, values can overlap the other calls; tested in BHK-21 cells.

The nature of this test: inhibitors of DENV2 cytopathic effect, primary screen, cell-based, plate reader, single concentration (AID 651640).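 Note: 0% = median of neutral control wells and 100% = median of positive control wells.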 Conditions: DENV2-infected cells, cytopathic effect rescue, at 9.99 µM, stronger effect = higher value.
In the case of `O=C(c1cnccn1)N1CC2(C1)[C@H](c1ccccc1)[C@H](CO)N2C(=O)c1ccccc1`, the CPE inhibition was -6.13%. `Cc1cc(C)n(CCNS(=O)(=O)c2ccc(Cl)cc2)n1`: the CPE inhibition was 8.8%. Turning to `CCCC#Cc1ccc([C@H]2[C@H]3CN(Cc4cncnc4)CCCCN3[C@H]2CO)cc1`, the CPE inhibition is -10.9%. Consider `COC(=O)C1[C@H]2SC(C)(C)C(C(=O)OC)N2C(=O)N1Cc1nc2ccccc2s1` (some centres undefined), for which the CPE inhibition was 38.1% (active). For `C[C@H](CO)N1C[C@H](C)[C@H](CN(C)Cc2ccc(C(=O)O)cc2)Oc2ccc(NS(=O)(=O)c3cn(C)cn3)cc2CC1=O`, the CPE inhibition is -5.77%.

`C[C@@H]1CCCCO[C@@H](CN(C)S(C)(=O)=O)[C@@H](C)CN([C@@H](C)CO)C(=O)c2cc(NS(=O)(=O)c3ccc(Cl)cc3)ccc2O1`: the CPE inhibition was -9.73%. With `C[C@H](O)C#Cc1ccc2c(c1)O[C@H](CN(C)Cc1cccnc1)[C@H](C)CN([C@H](C)CO)S2(=O)=O`, the CPE inhibition is 9.35%. For the compound `C[C@@H]1CCCCO[C@@H](CN(C)S(=O)(=O)c2ccc(F)cc2)[C@@H](C)CN([C@@H](C)CO)C(=O)c2cc(NS(=O)(=O)c3cccs3)ccc2O1`, the CPE inhibition was 12.7%. For the compound `O=C(CN1CCC(O)(c2cccc(C(F)(F)F)c2)CC1)NCCc1ccccc1`, the CPE inhibition was 24.3% (active). Turning to `CN1c2ccc(Br)cc2[C@@H]2[C@@H](CCN2C(=O)C2CCCCC2)[C@H]1CO`, the CPE inhibition was 8.19%. With `OC[C@@H]1[C@H](c2ccc(C3=CCCC3)cc2)[C@H]2CN(Cc3ccncc3)CCCCN12` the figure was 41% (active); with `O=C(NC1CCCC1)[C@H]1[C@H](CO)[C@H]2Cn3c(cccc3=O)[C@H]2N1C(=O)NC1CCCC1`, 1.25%; with `Cc1ccc(S(=O)(=O)Nc2ccc3c(c2)C(=O)N(C)[C@H]2CC[C@H](CC(=O)O)O[C@H]2CO3)cc1`, 4.91%. On to `O=C(C[C@@H]1CC[C@@H]2[C@H](COC[C@H](O)CN2C(=O)c2cccnc2)O1)NC1Cc2ccccc2C1`, for which the CPE inhibition is -4.15%. As for `OC[C@H]1[C@H](c2ccc(-c3cccnc3)cc2)[C@H]2CN(Cc3ccccn3)CCCCN21`, the CPE inhibition is 3.13%. As to `C[C@H]1CN([C@@H](C)CO)C(=O)c2cccc(NS(=O)(=O)c3ccc(Cl)cc3)c2O[C@H]1CN(C)S(=O)(=O)c1ccc(Cl)cc1`, the CPE inhibition was -6.39%. With `C[C@H](CO)N1C[C@H](C)[C@@H](CN(C)C(=O)c2ccccc2)OCCCC[C@H](C)Oc2ccc(NC(=O)c3ccccc3)cc2C1=O`, the CPE inhibition is 13.1%. On to `O=C(C[C@H]1CC[C@@H]2[C@H](COC[C@H](O)CN2C(=O)c2ccc3c(c2)OCO3)O1)NC1CCC1`, for which the CPE inhibition is 2.16%. With `COc1ccc(/C=C/C(=O)c2ccc(OC)cc2O)cc1` the figure was 64.1% (active). On to `C[C@@H](O)C#Cc1ccc([C@H]2[C@H](CO)N3CCCCN(C(=O)c4ccc(F)cc4)C[C@@H]23)cc1`, for which the CPE inhibition was 22.8% (active).

Regarding `CN(C)CC(=O)N[C@@H]1C[C@@H]2O[C@H](CO)CC[C@@H]2O[C@@H]1CCc1ccc(C#Cc2ccccc2)cc1`, the CPE inhibition was 6.51%. Turning to `Cc1noc(C)c1NC(=O)Nc1cccc2c1O[C@H](CN(C)C(=O)Nc1c(C)noc1C)[C@@H](C)CN([C@@H](C)CO)C2=O`, the CPE inhibition was -1.85%. With `C[C@@H]1CN([C@H](C)CO)C(=O)Cc2cc(NC(=O)Nc3ccc(C(F)(F)F)cc3)ccc2O[C@H]1CN(C)Cc1ccc(-c2ccccc2)cc1`, the CPE inhibition is -23%. On to `C[C@@H]1CCCCO[C@@H](CN(C)S(=O)(=O)c2cn(C)cn2)[C@H](C)CN([C@@H](C)CO)C(=O)c2cc(NC(=O)Nc3ccccc3)ccc2O1`, for which the CPE inhibition was -1.09%.
